# Test results published in PubChem BioAssay AID1981 (Southern Research Specialized Biocontainment Screening …, 2009).
# About 480 (22%) of roughly 2,200 compounds were called active. The rule behind the calls is not given here. These entries were drawn from the full list. Measured potencies and affinities stand elsewhere.
# Assay: S. Typhimurium GFP fluorescence dose response in modified counterscreen for PhoP regulon inhibitor project (AID 1981);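 note: 0% = induced DMSO wells and 100% = uninduced wells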
# Conditions: 4 h; series mostly up to 150 µM; inhibition: at the top concentration
row,Structure (SMILES),inhibition
1,O=c1cc(CSc2nc(NCc3ccccc3)c3ccccc3n2)nc2ccc(Cl)cn12,-1.33% (inactive)
2,N#CCCN(C(=O)CN1C(=O)NC2(CCCC2)C1=O)c1ccccc1F,-3.3% (inactive)
3,O=C(CCNS(=O)(=O)c1cccc2nsnc12)Nc1ccc2c(c1)OCCO2,-1.71% (inactive)
4,Cc1nc2c(=O)n(C)c(=O)n(C)c2nc1Cl,27.1% (inactive)
5,Cc1cc(C)nc(/N=C(\N)Nc2ccc(SC(F)F)cc2)n1,-2.31% (inactive)
6,CC(=O)c1c(C)[nH]c(C(=O)CSc2nnc(-c3ccco3)n2Cc2ccccc2)c1C,-0.99% (inactive)
7,Cc1ccc(S(=O)(=O)c2cn(Cc3ccc(F)cc3)c3cc4c(cc3c2=O)OCO4)cc1,1.56% (inactive)
8,CCn1cc(C(=O)O)c(=O)c2cc(Br)ccc21,23.3% (inactive)
9,O=C(Cn1nc(Cc2cccnc2)c2ccccc2c1=O)NCc1ccc2c(c1)OCO2,-5.89% (inactive)
10,O=C(O)c1cc(NCc2ccc3c(c2)OCO3)ccc1N1CCOCC1,-0.23% (inactive)
11,Cc1cccc(C(=O)O/N=C2\CCSc3ccc(C)cc32)c1,-14.1% (inactive)
12,Cc1cccc(OCC(=O)N(Cc2cccs2)C2CCS(=O)(=O)C2)c1C (configuration not stated),-15.6% (inactive)
13,O=c1c2c([nH]c3ccccc13)CCCCC2,19.2% (inactive)
14,CCCOc1ccc(/C=N/O)cc1,-3.17% (inactive)
15,O=C(C[n+]1cc(-c2ccccc2)n2c1CCCCC2)c1ccc(Cl)cc1,-1.46% (inactive)
16,CCN(CC)CC(=O)Nc1nc(-c2ccc(Cl)cc2)cs1,-7.54% (inactive)
17,Clc1ccc(C[n+]2cc(-c3ccc(Cl)cc3)n3c2CCC3)cc1,7.72% (inactive)
18,C/C(=N/Nc1nc(-c2ccc(Cl)cc2)cs1)c1cccs1,-14.2% (inactive)
19,Clc1ccc(-c2c[n+](Cc3ccc(Cl)cc3Cl)c3n2CCCCC3)cc1,-3.21% (inactive)
20,CCOC(=O)Cc1ccc(NS(=O)(=O)c2ccc(SC)cc2)cc1,-8.64% (inactive)
21,CCOC(=O)N1CCN(C(=O)c2ccc(NC(=O)c3ccc(C)cc3)cc2)CC1,12.8% (inactive)
22,O=C(O)C1CCC(N2C(=O)C3CCCCC3C2=O)CC1 (configuration not stated),-1.85% (inactive)
23,COC(=O)c1sccc1NC(=O)c1cccnc1,0.03% (inactive)
24,Cc1ccc(Nc2nnc(C3C(=O)N(C)C4(C)CC3c3cc(Br)ccc3O4)s2)cc1 (configuration not stated),-4.36% (inactive)

row,Structure (SMILES),inhibition
1,Cc1ccc(S(=O)(=O)c2c(C(=O)c3ccccc3)cnc3cc4c(cc23)OCCO4)cc1,16.2% (inactive)
2,CC1(C)CC(=O)C2=C(C1)N(Cc1ccccc1)C(=O)C2(O)C(F)(F)F (configuration not stated),2% (inactive)
3,CCN1C(=O)/C(=C/N2CC(C)CC(C)C2)SC1=S (configuration not stated),-15.7% (inactive)
4,Cc1cc([N+](=O)[O-])ccc1NC(=O)Cc1ccc(F)cc1,-22.2% (inactive)
5,Cc1ccsc1/C=N/NC(=O)Cn1cnc2ccccc21,-7.04% (inactive)
6,O=C(CSc1n[nH]c(=O)[nH]c1=O)N/N=C/c1ccccc1,-7.06% (inactive)
7,O=C(CSc1nc2ccccc2s1)Nc1ccc(N2CCOCC2)c(Cl)c1,-4.65% (inactive)
8,Cc1ccc([N+](=O)[O-])cc1NC(=S)NC(=O)C(C)(C)C,-14.7% (inactive)
9,CN(CCO)c1cc(Sc2nc3ccccc3s2)c2nonc2c1[N+](=O)[O-],0.73% (inactive)
10,Cc1ccccc1-n1c(C)cc(/C=N/Nc2ccc([N+](=O)[O-])cn2)c1C,0.91% (inactive)
11,COc1ccc(NC(=O)c2sccc2SCC#N)cc1,-8.07% (inactive)
12,CC(=S)c1c(C)cc2cc(C)ccn12,-0.73% (inactive)
13,CN(C)c1ccnc(Oc2ccc(F)cc2)c1C#N,-6.5% (inactive)
14,CCn1c(SCc2ccc(F)cc2)nnc1C1CCN(S(=O)(=O)c2ccc(OC)cc2)CC1,-8.67% (inactive)
15,Cc1ccc(C(C)C)c(OCC(=O)Nn2c(=O)[nH]c3ccccc3c2=O)c1,10% (inactive)
16,COc1ccc(S(=O)(=O)N2Cc3ccccc3CC2C(=O)N2CCOCC2)cc1OC (configuration not stated),-0.72% (inactive)
17,CCNC(=O)NC1(C(=O)Nc2ccc3c(c2)OCCO3)CCCCC1,-6.31% (inactive)
18,CCN(CC)c1ccc(S(=O)(=O)Nc2cc(Cl)ccc2Cl)cc1NC(=S)NC(=O)C1CCCC1,-28.7% (inactive)
19,CCN1CCN(Cc2ccc(C)cc2C)CC1,-22.1% (inactive)
20,Cc1ccc(C2NNC(=O)C2NC(=O)c2ccccc2)cc1 (configuration not stated),-8.3% (inactive)
21,Cc1nc(N)sc1Cc1ccc2c(c1)OCO2,-1.43% (inactive)
22,C=CCNc1sc(C(=O)c2ccc(C)cc2)c(N)c1C#N,7.13% (inactive)
23,COC(=O)C(CCSC)NC(=O)c1cccc([N+](=O)[O-])c1 (configuration not stated),1.67% (inactive)
24,NC(=O)c1cnn(Cc2ccc(Cl)cc2)c1N,-11.2% (inactive)

row,Structure (SMILES),inhibition
1,Cc1nc2c(Cl)cccc2c2c1CC(CBr)O2 (configuration not stated),8.79% (inactive)
2,CC(=O)NC12CC3CC(C1)CC(C(=O)OCC(=O)c1ccc4c(c1)OCCO4)(C3)C2,-5.94% (inactive)
3,O=C1CC(c2ccco2)CC(O)=C1C=Nc1cc(Cl)cc(Cl)c1 (configuration not stated),4.95% (inactive)
4,Cc1cccc(NC(=O)c2cc(N3C(=O)CCC3=O)ccc2Cl)n1,-10.7% (inactive)
5,Cc1oc(CC(C)C)c(CN2CCCC2)c1C(=O)O,3.44% (inactive)
6,Cn1ncc(N=Cc2ccccc2O)c1C(=O)Nc1ccccc1,-4.37% (inactive)
7,O=C(Cc1cccs1)Nc1nc2c(s1)CCCC2,-17.5% (inactive)
8,Cn1cccc1C1NC(=O)c2c(sc3c2CCC(C(C)(C)C)C3)N1 (configuration not stated),5.09% (inactive)
9,Cc1c(NS(=O)(=O)c2ccc(N(C)C3CCCCC3)c([N+](=O)[O-])c2)c(=O)n(-c2ccccc2)n1C,8.27% (inactive)
10,CCCCOc1ccc(NC(=O)Nc2nnc(C)s2)cc1,-0.03% (inactive)
11,COc1cccc2[nH]c3c(N4CCN(Cc5ccc6c(c5)OCO6)CC4)ncnc3c12,11.1% (inactive)
12,O=C(NCc1cccs1)Nc1cccs1,-6.17% (inactive)
13,O=C(c1cccc(S(=O)(=O)N2CCOCC2)c1)N1CCCC1,-6.02% (inactive)
14,O=C1C2CCCN2c2ccc(S(=O)(=O)N3CCOCC3)cc2N1Cc1ccccc1F (configuration not stated),8% (inactive)
15,Cc1ccc(/C=C/C(=O)c2ccccc(=O)c2O)cc1C,15.5% (inactive)
16,O=C(CSc1nncs1)Nc1ccc2c(c1)OCCO2,-10.3% (inactive)
17,Cc1cccc(C)c1Nc1nnc(SCC(=O)Nc2sccc2C#N)s1,-5.47% (inactive)
18,COc1ccccc1N1CCN(C/C(O)=C(\C#N)c2nc(-c3ccccc3)cs2)CC1,38.2% (inactive)
19,COc1ccc(CN2CCOCC2)cc1Br,-4.59% (inactive)
20,COc1ccc(C(=O)Oc2c(CN3CCOCC3)cc(Cl)c3cccnc23)cc1,-4.17% (inactive)
21,Cc1sc(NC(=O)c2ccco2)c(CN2CCN(c3ccc(F)cc3)CC2)c1C,-1.58% (inactive)
22,O=C(CCN1CCN(c2ccc(F)cc2)CC1)Nc1ccccc1F,-7.81% (inactive)
23,CNc1ncc(Cc2ccccc2)s1,-5.18% (inactive)
24,COC(=O)c1[nH]c2ccc(C)cc2c1NC(=O)Nc1ccc(OC)cc1,15.2% (inactive)
